Data from PubChem BioAssay (NCI).
Compounds without any hit were thinned out: in the full panel of roughly 83,000, 20% have a hit.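 A percent growth of 40 corresponds to 60% growth inhibition; 0 means no net growth; -100 means all cells died. Active threshold: below 10.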 A number with no mark means an inactive call. Activity calls are given as the source filed them.

Test system: U251 CNS
Test: NCI-60 one-dose screen, 48 h (100 = growth as untreated, 0 = no growth, -100 = all killed)
Details: 10 µM unless noted
Description: Growth inhibition of the U251 human tumor cell line is measured as a screen for anti-cancer activity. Cells are grown in 96 well plates and exposed to the test compound for 48 hours. Compounds are tested at a single concentration, which is 10^-5 M for most compounds. The reported endpoint is percent growth (GI% or GIPRCNT), where numbers from 0 - 100% represent growth inhibition, and numbers from -100% - 0 represent cell death. For example, a value of 40 represents 60% growth inhibition. A value of 0 means no net growth occurred over the course of the experiment. A value of -40 indicates 40% of cells at the beginning of the experiment died by the end of the experiment. A value of -100 means all cells are dead at the end of the experiment.
NCI-60 Human Tumor Cell Lines Screen was performed using the standard one-dose NCI protocol, which is described in more detail at https://dtp.cancer.gov/discovery_development/nci-60/default.htm.
Compounds with GIPRCNT values below 10 were considered active. Activity score was based on GIPRCNT using the following formula: […]
Score is 0 for GIPRCNT values of 100 or above, 50 for GIPRCNT values of 0, and 100 for GIPRCNT values of -100.

Row | SMILES | growth
1 | O=C(Nc1cccc(Cl)c1)c1ccc(Cl)cc1Cl | 90.7%
2 | O=C(Oc1ccccc1Cl)c1ccc(Cl)cc1Cl | 89.5%
3 | O=C(OC1CCCC1)c1ccccc1Cl | 101%
4 | NNc1ncnc2c1ncn2C1OC(CO)C(O)C1O (stereo not given) | 39.7%
5 | c1ccc2c(NCCCN3CCN(CCCNc4c5ccccc5nc5ccccc45)CC3)c3ccccc3nc2c1 | -19.4% [100 µM] (active)
6 | O=[N+]([O-])c1c(Cl)ncnc1Cl | 95.9%
7 | CCCCOC(=O)c1ccccc1O | 100%
8 | CC(=O)OC/C(C)=C\CC(C)COC(C)=O (stereo not given) | 101%
9 | NNc1ncccn1 | 102%
10 | CCOC(=N)CC(=O)Nc1cccc(C)c1Cl | 103%
11 | CCCCCCCCCCC(=O)CCCCCCCCCC | 101%
12 | OCCNc1ccccc1 | 97.6%
13 | CC(C)(N)CO[C@H]1C[C@H]2CC[C@@]1(C)C2(C)C | 96.6%
14 | O=C(CC(CC(=O)c1ccccc1)c1ccccn1)c1ccccc1 | 99.3%
15 | CCCCCC(=O)OCCC1CCCCC1 | 96%
16 | CC(=O)NNC(=S)N/C=C/c1c(C)ccc([N+](=O)[O-])c1[N+](=O)[O-] | 112%
17 | O=S(=O)(O)c1cccnc1 | 113%
18 | CC(=O)C1C(=O)C(=O)N(c2cccc([N+](=O)[O-])c2)C1=O (stereo not given) | 97.3%
19 | CC(=O)C1C(=O)C(=O)N(c2ccc(Cl)c(Cl)c2)C1=O (stereo not given) | 101%
20 | CCNC(=O)OCCc1c2ccccc2nc2ccccc12 | 97%

Row | SMILES | growth
21 | Clc1ccc(-c2noc(/C=C\c3ccccc3)n2)cc1 | 91.2%
22 | CN(C)c1ncnc2c1cnn2C | 101%
23 | S=c1nc2[nH]c3ccccc3c2n[nH]1 | 105%
24 | Cc1cc(C(=O)NN)c(C#N)c(=O)[nH]1 | 104%
25 | CCOC(=O)/C(C#N)=C\c1c[nH]c2ccccc12 | 98.1%
26 | CC1CCC(C(C)(C)[N+](C)(C)C)CC1 (stereo not given) | 96.6%
27 | Cc1ccc2[nH]c3ccccc3c2c1 | 96.2%
28 | Clc1cccc(Cl)c1CSc1nc2ccccc2n2cccc12 | 95.3%
29 | NC(CCl)=NCC12CC3CC(CC(C3)C1)C2 | 6.8% (active)
30 | COC1OC(CO)C(OC)C(O)C1O (stereo not given) | 99.6%
31 | ClCc1cccc2c(CCl)cccc12 | 56.6%
32 | O=C1C=Cc2ccccc2/C1=C/c1[nH]c(=O)[nH]c1O | 29.3%
33 | CCOC(=O)N[C@H]1CCc2cc(OC)c(OC)c(OC)c2-c2ccc(SC)c(=O)cc21 | 17.1%
34 | CN1C(=O)NC(c2ccc(Cl)cc2)(c2ccc(Cl)cc2)C1=O | 94.9%
35 | O=c1cc(Cl)nc2ccccn12 | 107%
36 | Clc1ccc(/C=C/c2ccccn2)cc1 | 81.1%
37 | NC(=O)c1cc2c3ccccc3ccn2c1-c1ccccc1 | 16.1%
38 | Nc1ccc2c(c1)Cc1cc(N)c(N)cc1-2 | 86%
39 | O=c1[nH]c(=O)c2cc(Cl)cc(Cl)c2[nH]1 | 103%
40 | Oc1ccc2ccccc2c1CN1CCOCC1 | 110%
